Results reported in PubChem BioAssay (Tox21).
“And” between values parts separate entries of the source, which are not always exact repeats. Identical values can stand only once. Inconclusive results are not listed. The source made the active and inactive calls. Unless noted, calls come from the whole dose curve; as a rule, active = well fitted curve in the direction sought with a large enough effect in the repeat runs; inconclusive = weak or mixed curves; inactive = no such curve, though single readings can be large; an effect the other way counts as inactive or inconclusive.

Experiments:
[1] = molecular target: Thyrotropin receptor (Homo sapiens) (UniProt P16473); experiment: qHTS assay to identify small molecule agonists of the thyroid stimulating hormone receptor (TSHR) signaling pathway (AID 1224843; calls by dose curve; note: nearly all actives have a fitted effect of over 45% in size)
Thyrotropin receptor (Homo sapiens), sequence (P16473 whole entry, looked up): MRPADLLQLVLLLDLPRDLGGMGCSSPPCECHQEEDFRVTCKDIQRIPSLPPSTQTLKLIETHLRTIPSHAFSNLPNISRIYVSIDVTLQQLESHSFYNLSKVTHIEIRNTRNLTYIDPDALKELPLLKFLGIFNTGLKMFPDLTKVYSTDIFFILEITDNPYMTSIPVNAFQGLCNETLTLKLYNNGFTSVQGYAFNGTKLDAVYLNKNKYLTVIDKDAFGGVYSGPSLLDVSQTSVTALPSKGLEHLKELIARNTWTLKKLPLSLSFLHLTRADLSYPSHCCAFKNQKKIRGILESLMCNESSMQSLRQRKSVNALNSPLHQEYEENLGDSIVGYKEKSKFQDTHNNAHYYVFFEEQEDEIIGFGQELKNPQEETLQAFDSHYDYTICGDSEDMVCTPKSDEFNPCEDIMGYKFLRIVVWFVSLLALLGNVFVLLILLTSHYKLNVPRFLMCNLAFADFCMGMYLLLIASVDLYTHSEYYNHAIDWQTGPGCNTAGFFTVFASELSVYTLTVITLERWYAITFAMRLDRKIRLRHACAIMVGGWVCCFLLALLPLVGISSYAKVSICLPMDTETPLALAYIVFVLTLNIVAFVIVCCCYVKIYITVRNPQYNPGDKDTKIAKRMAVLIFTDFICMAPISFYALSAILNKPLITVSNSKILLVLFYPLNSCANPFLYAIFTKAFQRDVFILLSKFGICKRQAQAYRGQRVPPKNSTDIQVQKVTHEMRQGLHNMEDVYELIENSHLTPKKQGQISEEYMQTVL
In short: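 Agonist-mode screen: TSHR HEK293 cells received test chemicals for half an hour at room temperature, then HTRF cAMP detection reagents for one hour prior to fluorescence measurement. Each chemical ran as a 15-concentration series, triplicated.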

[2] = qHTS assay to identify small molecule agonists of the hypoxia (HIF-1) signaling pathway - cell viability counter screen (AID 1224844; calls by dose curve; note: nearly all actives have a fitted effect of over 50% in size)
In short: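 Same wells as the HIF-1 reporter screen; ME-180 cells carrying HRE-bla, 17 hr treatment at 37C; CellTiter-Glo luminescence read after 30 min at room temperature.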

[3] = qHTS assay to identify small molecule agonists of H2AX - cell viability counter screen (AID 1224847; calls by dose curve;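 note: wild-type CHO-K1 cells; top concentration of the series differs between compounds; nearly all actives have a fitted effect of over 30% in size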)
In short: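 CHO-K1 cells plated overnight at 37C, then exposed 3 h at 37C to compounds at 15 concentrations (0.76% DMSO final). Viability by CellTiter-Glo luminescence after 30 min at room temperature.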

[4] = qHTS assay to identify small molecule antagonists of the estrogen related receptor (ERR) signaling pathway from Tox21 library (AID 1224848); note: nearly all actives have a fitted effect of over 50% in size
In short: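 Quantitative high-throughput format: ERR reporter cells (2,000/well) pre-incubated 6 h, treated 18 h at 37 C with compounds in DMSO alongside positive and negative controls, then read by ONE-Glo luminescence.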

[5] = qHTS assay to identify small molecule agonists of the estrogen related receptor (ERR) signaling pathway from Tox21 library (AID 1224849; calls by dose curve; note: nearly all actives have a fitted effect of over 15% in size); settings: ERR reporter cell line, ONE-Glo luciferase, 18 h
In short: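 Reporter cells (ERR, NTP source) treated with Tox21 10K compounds 18 h, 37 C. Readout: ONE-Glo luminescence, 30 min RT.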

[6] = qHTS RealTime-Glo MT Cell Viability Assay in HepG2 cells - 24 hour (AID 1224867); note: nearly all actives have a fitted effect of over 50% in size
In short: (§1)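 HepG2 cells were seeded at 600 cells/well together with NanoLuc luciferase and a cell-permeant prosubstrate, preincubated 5 h at 37 C/5% CO2, then pin-dosed with compounds in DMSO. Nonlytic luminescence from viable cells was read at each time point.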

[7] = qHTS RealTime-Glo MT Cell Viability Assay in HEK293 cells - 32 hour (AID 1224868); note: top concentration of the series differs between compounds; nearly all actives have a fitted effect of over 50% in size
In short: (§2)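 HEK293 cells were seeded at 600 cells/well together with NanoLuc luciferase and cell-permeant prosubstrate, preincubated 5 h at 37 C/5% CO2, then given compound in DMSO by pintool. Luminescence from viable-cell prosubstrate reduction was read repeatedly over 40 h.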

[8] = A CellTox Green Cytotoxicity Assay to monitor cytotoxicity in HEK293 cells - 0 hour (AID 1224869); note: nearly all actives have a fitted effect of over 50% in size
In short: (§3)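 Homogeneous no-lysis format: HEK293 cell suspension mixed with CellTox Green reagent, seeded, incubated 5 h at 37 C/5% CO2, then dosed by pintool with compound in DMSO.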

[9] = qHTS RealTime-Glo MT Cell Viability Assay in HepG2 cells - 40 hour (AID 1224870); note: nearly all actives have a fitted effect of over 50% in size
In short: (§4)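 HepG2 cells (600/well) mixed with RealTime-Glo MT reagent, settled 5 h at 37 C/5% CO2 before compound addition. Nonlytic NanoLuc luminescence from viable-cell prosubstrate reduction read repeatedly during 40 h treatment at 37 C.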

[10] = A CellTox Green Cytotoxicity Assay to monitor cytotoxicity in HEK293 cells - 40 hour (AID 1224871); note: nearly all actives have a fitted effect of over 45% in size
In short: as §3

[11] = qHTS RealTime-Glo MT Cell Viability Assay in HEK293 cells - 16 hour (AID 1224872)
In short: as §2

[12] = qHTS RealTime-Glo MT Cell Viability Assay in HepG2 cells - 8 hour (AID 1224873); note: nearly all actives have a fitted effect of over 55% in size
In short: as §4

[13] = qHTS RealTime-Glo MT Cell Viability Assay in HEK293 cells - 40 hour (AID 1224874); settings: RealTime-Glo luminescence; max response: active compounds read low; note: nearly all actives have a fitted effect of over 50% in size
In short: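 Measured as luminescence from the same continuously cultured HEK293 wells at successive time points (0, 8, 16, 24, 32, 40 h) after compound addition. Reagent present from seeding; dosing at 5 h; incubation 37 C.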

[14] = A CellTox Green Cytotoxicity Assay to monitor cytotoxicity in HEK293 cells - 24 hour (AID 1224875); note: nearly all actives have a fitted effect of over 45% in size
In short: as §3

[15] = A CellTox Green Cytotoxicity Assay to monitor cytotoxicity in HepG2 cells - 16 hour (AID 1224876); note: nearly all actives have a fitted effect of over 45% in size
In short: (§5)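 Fluorescent DNA-binding dye, 600 HepG2 cells/well, 5 h preincubation then compound in DMSO; same plates read at 0–40 h, 37 C.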

[16] = qHTS RealTime-Glo MT Cell Viability Assay in HepG2 cells - 32 hour (AID 1224877); note: nearly all actives have a fitted effect of over 55% in size
In short: as §1

[17] = A CellTox Green Cytotoxicity Assay to monitor cytotoxicity in HepG2 cells - 24 hour (AID 1224878); note: nearly all actives have a fitted effect of over 45% in size
In short: as §5

[18] = A CellTox Green Cytotoxicity Assay to monitor cytotoxicity in HepG2 cells - 40 hour (AID 1224879); note: nearly all actives have a fitted effect of over 40% in size
In short: as §5

[19] = qHTS assay to identify small molecule agonists of the hypoxia (HIF-1) signaling pathway (AID 1224846; active = well fitted activation curve with a large enough effect in the signal ratio in the repeat runs, not every such curve was filed as active; the % refers to the signal ratio)
In short: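 In ME-180 cells bearing an HRE-bla construct, 17 h treatment with DMSO-dissolved compounds at 37C was followed by CCF4-AM loading to quantify reporter induction.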
% is set by controls: 0 for no effect and ±100 for the full control effect.

CN(C)CCOC(C)(c1ccccc1)c1ccccn1 (stereo not given)
inactive: Potency [1] | Potency [2] | Potency [3] | Potency [4] | activity change, positive = activation ([5]; at 42.5 µM (top of the series)) 0.337% | activity change, positive = activation ([5]; at 92.4 µM (top of the series)) 3.01% and -2.07% | Potency [6] | Potency [7] | Potency [8] | Potency [9] | Potency [10] | Potency [11] | Potency [12] | max response [13] 2.62% and -0.138% and 6.89% | Potency [14] | Potency [15] | Potency [16] | Potency [17] | Potency [18]

NC(=O)c1cccnc1
inactive: Potency [1] | Potency [2] | outcome [19] | Potency [3] | Potency [6] | Potency [7] | Potency [8] | Potency [9] | Potency [10] | Potency [11] | Potency [12] | max response [13] 9.96% and -1.91% and 6.24% | Potency [14] | Potency [15] | Potency [16] | Potency [17] | Potency [18]

Cc1cc(C)nc(NS(=O)(=O)c2ccc(N)cc2)n1
inactive: Potency [1] | Potency [2] | outcome [19] | Potency [3] | Potency [6] | Potency [7] | Potency [8] | Potency [9] | Potency [10] | Potency [11] | Potency [12] | max response [13] -37.4% and -3.88% and 7.67% | Potency [14] | Potency [15] | Potency [16] | Potency [17] | Potency [18]

OC[C@H]1O[C@H](O[C@]2(CCl)O[C@H](CCl)[C@@H](O)[C@@H]2O)[C@H](O)[C@@H](O)[C@H]1Cl
inactive: Potency [1] | Potency [2] | outcome [19] | Potency [3] | Potency [6] | Potency [7] | Potency [8] | Potency [9] | Potency [10] | Potency [11] | Potency [12] | max response [13] -6.96% and 4.96% and 1.17% | Potency [14] | Potency [15] | Potency [16] | Potency [17] | Potency [18]
